Source: PubChem (National Center for Advancing Translational Sciences (NCATS))
The list is not random: actives were taken first. Their share in the collection is about 2.9%.
A549 tox: Nrf2 qHTS screen for inhibitors: counterscreen for cytotoxicity; hit rate 0.16% among 390,000; Potency, µM (highest dose often 46 µM), inactives show at the highest dose activity change, negative = cytotoxicity, usual class: inhibitors; A549 ARE-Fluc cells, CellTiter-Fluor viability, 18-24 h; note: % is set by controls: 0 for no effect and ±100 for the full control effect
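A549 ARE_Fluc cells in 5% FBS OPTI-MEM were exposed to compounds in concentration-response for 18-24 h at 37 deg C. Viability was read by CellTiter-Fluor fluorescence (Ex 405/Em 525) after 30 min, before the luciferase read.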
S2 tox: Viability Counterscreen for Primary qHTS for Inhibitors of ATXN expression; S2 cells (HEK-293 line with an ATXN2-luciferase reporter) viability, CellTiter-Fluor protease fluorescence, 24 h; Potency, µM (highest dose often 56.7 µM), actives largely listed as cytotoxic; hit rate 0.49% among 400,000; AID 651635, 2014; note: nearly all actives have a fitted effect of over 40% in size
Nrf2 activator: qHTS of Nrf2 Activators. AREc32 ARE-luciferase reporter (MCF7-derived line), luminescence, 24 h. Potency, µM (highest dose often 46.1 µM), inactives show top-dose activation, hits mostly activators. hit rate 0.31% among 410,000. AID 624171, 2012; note: % of control where 0% means no effect; nearly all actives have a fitted effect of over 65% in size
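Cells of the AREc32 ARE-luciferase line are plated in OPTI-MEM containing 5% FBS and left overnight at 37 deg C. Compounds are pinned in, incubation continues 24 hr, and firefly luciferase signal is then measured.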
Nrf2 inh: Nrf2 qHTS screen for inhibitors. A549 ARE-Fluc reporter, luciferase luminescence, 18-24 h. Potency, µM (titrated, usually from 46 µM), for inactives: top-dose activity change, negative = inhibition, usual class: inhibitors. hit rate 2.1% among 360,000. AID 504444, 2011; note: % is set by controls: 0 for no effect and ±100 for the full control effect; nearly all actives have a fitted effect of over 60% in size
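Two sequential reads on A549 ARE_Fluc cells exposed to compound for 18-24 h: a CellTiter-Fluor fluorescence read for viability, then a luciferase luminescence read for Nrf2/ARE activity.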
ATXN2 expr inh: Primary qHTS for Inhibitors of ATXN expression; HEK-293 ATXN2-luciferase reporter, luminescence, 24 h; Potency, µM (doses to about 57 µM), without a hit: top-dose activity change, negative = inhibition, most hits filed as inhibitors; hit rate 0.72% among 360,000; AID 1745845, 2022; note: % is set by controls: 0 for no effect and ±100 for the full control effect; nearly all actives have a fitted effect of over 55% in size
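qHTS (up to 57 uM final) was run with 24 h compound exposure of reporter cells at 37 °C. Each well was multiplexed: SteadyGlo luminescence measured ATXN2-luciferase expression after a fluorogenic Gly-Phe-AFC viability readout (25 uM final).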
Numbers without * were called inactive; i = inactive; ? = inconclusive; / = no result shown; ! = a repeat was not active; [ ] = dose if it differs, or a comment. Calls come from the whole dose curve; as a rule, active = well fitted curve in the direction sought with a large enough effect; inconclusive = small, poorly fitted or top-dose-only effect, or another doubt; inactive = no such curve, though single readings can be large; an effect the other way counts as inactive or inconclusive. Potency is the fitted concentration of half-maximal effect.

SMILES	A549 tox	S2 tox	Nrf2 activator	Nrf2 inh	ATXN2 expr inh
O=C(c1ccc(Cl)c(S(=O)(=O)N2CCCC2)c1)N1CCN(c2ccccc2)CC1	-15.0%	i	2.1%	14.6µM*	-11.6%
Cc1ccc(-c2cn3c(=S)[nH]nc3s2)cc1	-6.6%	i	2.6%	10.5%	-2.2%
COC(=O)[C@@]12OC[C@]34[C@H]([C@@H](O)[C@@H]1O)[C@@]1(C)C(=O)C(O[C@@H]5OC(CO)[C@@H](O)[C@@H](O)[C@@H]5O)=C[C@@H](C)[C@@H]1C[C@H]3OC(=O)[C@H](OC(=O)/C=C(\C)C(C)(C)OC(C)=O)[C@@H]24 (stereo partly specified)	?	?	-3.5%	2.91µM*	?
O=C(CN1CCCC1)NC1C2CC3CC(C2)CC1C3 (stereo unspecified)	?	i	-0.1%	13.0%	7.0%
Cc1ccc(S(=O)(=O)Nc2cccc(C(=O)NC3CCN(Cc4ccccc4)CC3)c2)cc1F	?	i	2.6%	10.3µM*	-24.6%
CCOCCCNC(=O)c1ccccc1Br	-1.5%	i	-0.4%	0.4%	6.8%
CC(C)(C)OC(=O)N(CCc1ccccc1)Cc1cccc(OCc2cccc(NC(=O)C3CCC3)c2)c1	-3.3%	?	3.8%	?	-0.4%
O=C(Nc1ccc2c(c1)OCCO2)C(=S)NCc1ccccc1	3.3%	i	3.4%	?	58.2%
COc1ccc(N2CCN(S(=O)(=O)c3ccc(CC(C)C)cc3)CC2)cc1	-1.0%	i	0.0%	-15.1%	4.9%
Oc1ccc(CN2CCN(c3ccccc3)CC2)c2cccnc12	-17.4%	i	-0.4%	?	?
CN(C)CCCNC(=O)c1cc(S(=O)(=O)N2CCOCC2)ccc1F	3.4%	i	-0.2%	8.5%	6.0%
c1nc2nc(Nc3ccc(N4CCOCC4)cc3)nc(NC3CCCCC3)c2[nH]1	/	/	/	/	24.3µM*
COC(=O)C1=C(C(=O)OC)[C@@H]2N(Cc3ccccc3)c3ccccc3[C@@]23C[C@@H](C(=O)OC)N(C(=O)c2ccc(Br)cc2)C3=N1	-24.3%	?	-1.0%	16.4µM*	?
O=C(NCc1ccco1)c1ccc2c(c1)N(Cc1ccccc1)C(=O)CS2	-1.4%	i	5.4%	23.1µM*	-5.4%
CC(C)(C)NC(=O)c1cccc2c1-c1ccccc1C2=O	-14.5%	i	-0.3%	0.7%	/
COc1ccc(C(C(=O)NCCC(C)C)N(CCO)C(=O)c2snc(C(N)=O)c2N)cc1 (stereo unspecified)	-14.7%	i	0.5%	-28.2%	0.0%
COc1ccc(N(C)S(=O)(=O)c2cccc(C(=O)Nc3nc4ccccc4[nH]3)c2)cc1	-7.7%	?	5.5%	23.1µM*	-29.5%
COC(=O)CN1C(c2ccc(Cl)cc2)=Nc2ccc(Cl)cc2C1c1ccccc1 (stereo unspecified)	-15.2%	?	3.5%	-10.9%	2.7%
O=C(Nc1nc(-c2cc(Cl)sc2Cl)cs1)c1ccccc1	?	i	10µM*	?	0.9%
COc1ccccc1CNc1nc(NC(C)C)nc2ccsc12	/	i	-0.5%	/	0.0%
C=CC[C@H](CC(=O)N(CCO)Cc1ccccc1)C(=O)NC[C@@H](OC(=O)[C@@H](CC=C)Cc1ccc(F)cc1)c1ccccc1	-12.4%	/	-2.0%	?	?
CC(=O)Nc1ccc(NC(=O)CSc2ccc([N+](=O)[O-])cn2)cc1	-0.3%	i	0.1%	-23.6%	5.9%
COc1cc(C(=O)NCCCN(C)C)ccc1OCC(=O)Nc1cccc(C(F)(F)F)c1	0.9%	?	1.9%	-4.0%	?
Cc1cc(C)nc(NC(=O)/C=C/c2cccs2)c1	-6.4%	i	21.5%	10.3%	44.3%
COc1cccc(Cl)c1NC(=O)N1CCN(c2cc(C)nc3ccccc23)CC1	?	?	3.8%	23.1µM*	?
SMILES	A549 tox	S2 tox	Nrf2 activator	Nrf2 inh	ATXN2 expr inh
COc1ccc(NC(=O)Cc2csc(COc3cccc(C)c3)n2)cc1OC	2.1%	i	0.3%	23.1µM*	-27.7%
COc1ccc(N=C2SC(CC(=O)Nc3ccccc3F)C(=O)N2Cc2ccco2)cc1 (stereo unspecified)	-1.1%	i	-0.1%[9.22 µM]	-5.1%	-5.2%
CN(C)c1ccc(/C=C/c2c([N+](=O)[O-])c(=O)n(C)c(=O)n2C)cc1	?	i	3.3%	-3.8%	-12.7%
CCCSC1=C(C#N)C(c2ccc(OC)cc2)C2=C(CC(C)(C)CC2=O)N1 (stereo unspecified)	-28.6%	i	0.1%	23.1µM*	-22.0%
CC(C)COc1ccc(C(=O)N(CC(=O)Nc2ccccc2C(F)(F)F)Cc2ccco2)cc1	?	i	3.2%	18.4µM*	-18.7%
O=C1Nc2ccccc2N=C(c2ccc3c(c2)OCO3)C1N(CCc1ccccc1)C(=O)CSc1ncccn1 (stereo unspecified)	/	7.94µM*	7.0%	/	6.6%
COc1ccccc1NC(=S)NCc1ccccc1Cl	0.4%	i	0.5%	2.9%	6.7%
COc1ccc(CN2CSC(=S)N(Cc3ccc(OC)cc3)C2)cc1	-9.1%	?	?	-9.0%	/
COc1cc(/C=C/c2ccc3cccc(OC)c3n2)c(OC(C)=O)c([N+](=O)[O-])c1	9.2µM*	/	7.5%	25.9µM*	?
COc1ccc(Cn2cc3c(-c4ccc(F)cc4)nnc-3c3cc(OC)c(OC)cc32)cc1	?	i	17.9%	?	31.6µM*
Cc1ccc(-n2[nH]c(C)c(C=Nc3ccc4[nH]c(=O)[nH]c4c3)c2=O)cc1	-6.9%	i	2.7%	-10.2%	-9.4%
CCCCCCN1C2=NCCCN2c2ccccc21	3.5%	i	0.5%	-11.3%	-20.2%
COc1ccccc1Nc1nc(-c2ccccc2)nc2ccccc12	1.9%	i	-0.8%	-33.2%	/
Cc1noc(C)c1-c1ccc2ncnc(NCc3ccccc3F)c2c1	3.3%	/	/	20.6µM*	/
O=C1C(Cl)=C(Nc2ccccc2)C(=O)c2ccccc21	-12.8%	28.2µM*	?	-11.5%	?
CCN1CCN(c2ccc(Nc3ccnc4ccccc34)cc2)CC1	6.51µM*	i	0.0%	11.9%	?
Cc1sc(-n2c(C)cc(/C=N/n3cnnc3)c2C)c(C#N)c1C	-15.5%	i	2.7%	14.6µM*	-3.3%
CCc1ccc(-c2nnn(CCC(=O)OC)n2)cc1	0.8%	i	-2.2%	3.26µM*	?
CCOC(=O)c1ccc(Nc2nc3ccccc3nc2NS(=O)(=O)c2ccc(Cl)cc2)cc1	1.7%	i	-2.0%	5.2%	-10.0%
C=CCC[C@H](Cc1ccc(F)cc1)C(=O)OC[C@@H](Cc1c[nH]c2ccccc12)NC(=O)[C@@H](CC=C)CC(=O)N(CCO)Cc1ccccc1	11.6µM*	15.8µM*	-4.2%	9.2µM*	?
O=C(CCS(=O)(=O)c1ccccc1)Nc1ccc2c(c1)OCO2	4.9%	i	3.6%	?	45.4%
CC(O)CNc1nc2c(c(=O)n(C)c(=O)n2C)n1C/C=C/c1ccccc1 (stereo unspecified)	-6.0%	i	0.4%	23.1µM*	-8.5%
